# Fluor 339 460 = intrinsic fluorescence of library compounds, ex339/em460 – biochemical, MLSMR library, data from DPM-DC assay, artefact control, profiling panel. compound autofluorescence, ex339/em460 nm, NADH buffer; active compounds read high; 1 = no-compound wells, NADH background. fluorescence fold increase at 10 µM. 5.5% of 65,000 active. AID 709, 2007;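 active = at 10 µM, mean starting fluorescence two-fold or more over control wells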;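 also: signal is the first read of a kinetic run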
# Cdc25B inh = inhibitors of Cdc25B phosphatase catalytic domain, primary screen, biochemical, OMFP fluorescence; M-phase inducer phosphatase 2 (Homo sapiens), P30305; recombinant Cdc25B, OMFP fluorescence Ex485/Em525; inhibition, %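 (compounds tested at 10 µM final in the well)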; 0.1% of 65,000 active; AID 368, 2006; in the data active = inhibition above about 50%
# NADH enzymes = inhibitors of PK/LDH coupling enzymes, profiling panel, artefact control, biochemical, MLSMR library; 0.02% of 65,000 active; coupled PK/LDH NADH assays, four targets; IC50, µM (top dose mostly 10 µM), for the others: top-dose inhibition; AID 774, 2007;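 active = single-dose screening hits from any of four coupled enzyme assays that gave an IC50 when retested across doses; inconclusive = no clear call, values can overlap the other calls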;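 also: the DPM-DC format reads NADH fluorescence rather than 340 nm absorbance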
# A340 absorber = compound light absorbance at 340 nm, profiling panel, artefact control, biochemical, MLSMR library, data from PS, PMK, MK assays; compound absorbance at 340 nm, fold over control; fold change at 10 µM; 65,000 tested, under 10 active; AID 708, 2007;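 active = at 10 µM dose, initial 340 nm absorbance at least 2 fold that of control wells; inactive = change under 2 fold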;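 also: initial absorbance extrapolated from kinetic A340 decline of NADH oxidation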
# Hsp90 inh = tumor Hsp90 inhibitors, primary screen, cell lysate, fluorescence polarization, NCI-N417 lysate | inhibition, % at 30 µM | 0.35% of 64,000 active | Heat shock protein HSP 90-alpha (Homo sapiens), P07900 | Cy3B-geldanamycin FP displacement;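 active = inhibition above 50%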;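 also: 0% = tracer plus lysate wells and 100% = tracer alone without lysate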
# DUSP1 inh = MKP-1 phosphatase inhibitors, primary screen, biochemical, in vitro | recombinant MKP-1, OMFP hydrolysis fluorescence | inhibition, %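 (compounds tested at a single concentration somewhere between 10 and 100 µM)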 | Dual specificity protein phosphatase 1 (Homo sapiens), P28562 | 0.15% of 65,000 active | AID 374, 2006;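 active = inhibition above about 50%, limit read from the data; inconclusive = inhibition over screen mean plus 3 SD, below that limit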;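 also: 0% = DMSO max control wells and 100% = wells with enzyme stopped by NaOH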
# Target sequence (P28562 whole entry, looked up): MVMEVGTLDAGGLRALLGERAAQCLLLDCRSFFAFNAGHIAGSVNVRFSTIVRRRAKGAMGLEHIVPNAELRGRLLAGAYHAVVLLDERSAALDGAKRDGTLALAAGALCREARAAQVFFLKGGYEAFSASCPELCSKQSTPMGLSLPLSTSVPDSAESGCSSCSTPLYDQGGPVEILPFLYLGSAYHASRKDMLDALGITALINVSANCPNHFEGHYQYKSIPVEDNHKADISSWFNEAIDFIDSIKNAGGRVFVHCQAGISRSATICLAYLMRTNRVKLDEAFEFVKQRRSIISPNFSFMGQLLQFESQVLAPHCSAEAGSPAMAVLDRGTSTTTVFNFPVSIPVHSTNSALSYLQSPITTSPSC
# An asterisk follows results filed as active; u = inconclusive; x = no result given. The list is not random: actives were taken first. Their share in the collection is about 5.7%.
SMILES,Fluor 339 460,Cdc25B inh,NADH enzymes,A340 absorber,Hsp90 inh,DUSP1 inh
O=C(Nc1ccccc1F)c1ccc(S(=O)(=O)NCC2CCCO2)cc1 (configuration not stated),1.1,3,8%,0.96,0,-9
Cc1cccn2c(=O)c3cc(C(=O)NCc4ccccc4)c(=N)n(CCCN4CCOCC4)c3nc12,5.2*,-5,6%,1,-6,12
COc1ccc(Cl)cc1S(=O)(=O)N1CCN(C(=O)c2ccco2)CC1,1.2,-9,10%,0.98,-1,24
O=C(Nn1c(Cc2cccs2)nc2ccccc2c1=O)c1cccs1,1,14,8%,1,0,-8
COc1ccc(N(CC(=O)NC2CCCC2)C(=O)CCC(=O)Nc2cc(C)on2)c(OC)c1,1.1,8,5%,1,4,-4
c1ccc(Cn2nnc3c(N4CCc5ccccc5C4)ncnc32)cc1,1.1,-5,5%,0.97,-4,23
COc1nc(Nc2ccc(-c3nc4ccccc4o3)cc2)nc(N2CCOCC2)n1,3.7*,-6,4%,1.1,-4,44
COc1ccccc1-c1cc(C(F)(F)F)nc(S(=O)(=O)CCCC(=O)Nc2cc(C)on2)n1,3.7*,-4,3%,1,-1,-9
Nc1ccc(O)cc1C(=O)OCC(=O)C12CC3CC(CC(C3)C1)C2,2.1*,-7,5%,1,4,25
Cc1ccc(-n2c(CSc3nc(C)cc(C)n3)nnc2SCC(=O)NCc2ccco2)cc1,1.1,-7,11%,0.96,-6,-4
CCOC(=O)CCc1c(C)n(CC)c2cc(-c3ccccc3OC)nn2c1=O,3.6*,-1,13%,1,0,4
COc1ccc(-c2cc(C(F)(F)F)nc(SCC(N)=O)n2)cc1,3.7*,-4,11%,1.1,1,10
COc1ccc(NC(C)=O)cc1NC(=O)CN1CCN(CC(=O)Nc2ccc(Cl)cc2)CC1,0.91,-5,8%,0.98,-6,-3
COc1ccc(-n2c(SCC(=O)N3CCCC3)nc3c([nH]c4ccccc43)c2=O)cc1,1.2,-42,0%,1.1,-3,54*
CCOC(=O)c1c(NC(=O)c2ccc(-n3cnnn3)cc2)sc2c1CCCC2,3*,6,14%,1.1,-3,39
O=C(CSc1nnc(-c2ccc(Cl)s2)o1)N1CCc2ccccc21,2*,-9,0%,1,0,15
COc1cccc2[nH]c3c(N4CCC(C)CC4)ncnc3c12,3.7*,9,3%,1.1,-7,-13
O=C(Cn1cnc2ccccc2c1=O)NCCC(=O)Nc1ccc2c(c1)OCCO2,1.1,-11,0%,0.99,86*,7
O=C(CCSc1ccc(Cl)cc1)N1CCN(c2ncccn2)CC1,1.2,-9,4%,1,3,5
COc1ccc(OC)c(C2C3=C(CCCC3=O)Nc3nc4ccccc4n32)c1 (configuration not stated),1.7,3,7%,1.1,1,8
CCCN(CCC)CCCNC(=O)c1cc2cc3ccc(OC)cc3nc2o1,5.1*,0,4%,1.1,-2,-2
C[N+](C)(C)CCC(=O)c1cccc2ccccc12,x,x,x,x,0,x
Cc1sc2ncnc(Sc3nnnn3-c3ccccc3)c2c1C,3.4*,7,12%,1,1,-22
C=CCOc1ccc(/C(O)=C2/C(=O)C(=O)N(CCCn3ccnc3)C2c2cccs2)cc1 (configuration not stated),1,-4,7%,1.1,-4,5
CCn1c(SCC(=O)Nc2ccc(NC(=O)c3ccco3)c(OC)c2)nc2ccccc2c1=O,5.2*,-7,5%,1,-1,0
CCCn1c(N2CCN(CC(=O)c3c[nH]c4ccccc34)CC2)nc2c1c(=O)[nH]c(=O)n2C,1.2,-4,6%,1.1,-10,27
COc1ccc(N(C)C(=O)CCC(=O)Nc2ccc3nc(N4CCOCC4)cc(C)c3c2)c(OC)c1,4.8*,-18,9%,1,2,29
CC(C)Cn1c(Br)nc2c1c(=O)n(CCC#N)c(=O)n2C,1.1,-2,5%,1,0,-9
